Shown are actives, neighbours in structure and some others; about 4.8% of the full set was active somewhere.
hgDAF12 agonist: activates the H. glycines DAF-12 receptor ligand-binding domain; AID 687014; HEK293 GAL4-hgDAF12 UAS-luciferase reporter, agonist luminescence; normalized to butyrate control; hit rate 1.8% among 370,000; activation, % at 6.8 µM;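 active = activation above a cutoff set at the mean of all screened compounds plus 3 SD, cut at about 10% in these data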;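 also: 0% = DMSO wells and 100% = sodium butyrate wells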
hcDAF12 agonist: activates DAF-12 receptor from parasite H. contortus; activation, % at 6.8 µM; HEK293 hcDAF-12 lit1-tk-luc reporter, luminescence; 0% DMSO, 100% Δ7-dafachronic acid; hit rate 1.4% among 370,000;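 active = activation above the mean of all tested compounds plus 3 SD, cut at about 5.5% in these data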;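 also: 100% = response to 3 µM Δ7-dafachronic acid high control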
ssDAF-12 act: activators of S. stercoralis DAF-12 nuclear receptor; HEK293 ssDAF-12/GRIP1 lit1-tk-luc reporter, luminescence; % of 3 µM dafachronic acid response; activation, % at 6.8 µM; hit rate 1% among 370,000; AID 652126;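 active = activation above the mean over all tested compounds plus 3 SD, cut at about 0.9% in these data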;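 also: 0% = DMSO-only wells and 100% = 3 µM delta7-dafachronic acid wells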
DAX1 inh-1: inhibits human nuclear receptor DAX1 | AID 504766 | inhibition, % at 6.75 µM | hit rate 0.99% among 340,000 | HEK293 Gal4-DAX1 luciferase reporter, luminescence;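 active = inhibition above the mean over all tested compounds plus 3 SD, cut at about 4.2% in these data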;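 also: 0% = DAX1-transfected cells with DMSO and 100% = empty-vector control cells with DMSO; inhibition shows as a rise in luminescence from relieved DAX1 repression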
Target sequence (P51843 207-470 limits assumed): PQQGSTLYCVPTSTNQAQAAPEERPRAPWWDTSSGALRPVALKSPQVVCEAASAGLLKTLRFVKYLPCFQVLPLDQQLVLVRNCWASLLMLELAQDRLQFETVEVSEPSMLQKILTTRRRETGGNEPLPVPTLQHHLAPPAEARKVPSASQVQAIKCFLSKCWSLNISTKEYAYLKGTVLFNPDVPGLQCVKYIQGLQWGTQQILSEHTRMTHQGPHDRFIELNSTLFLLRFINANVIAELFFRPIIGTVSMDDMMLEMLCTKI
DAX1 inh-2: blocks DAX1 repression of SF-1 activated StAR promoter; HEK293T StAR-luciferase reporter, SF-1/DAX-1 repression relief; inhibition, % at 6.8 µM; hit rate 1.1% among 370,000; AID 652010;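 active = inhibition above the mean over all tested compounds plus 3 SD, cut at about 3.6% in these data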;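 also: 0% = DAX-1 cells with DMSO and 100% = cells lacking DAX-1 with DMSO; higher inhibition means more luminescence from relief of DAX-1 repression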
SMARCA2 act: SMARCA2 function activation, primary screen | MG213 cells, MMTV-luciferase reporter, dexamethasone, overnight | activation, % at 9.1 µM | hit rate 1% among 370,000; in the data active = activation above about 7.8%;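 also: 0% = vehicle wells and 100% = reference activator wells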
* = called active by the depositor; · = no result given.

SMILES	hgDAF12 agonist	hcDAF12 agonist	ssDAF-12 act	DAX1 inh-1	DAX1 inh-2	SMARCA2 act
CC(C)C[C@H](NP(=O)(O)O[C@@H]1O[C@@H](C)[C@H](O)[C@@H](O)[C@H]1O)C(=O)N[C@@H](Cc1c[nH]c2ccccc12)C(=O)O	0	-1	-1	0	-1	1
Cc1c(C(c2ccc(O)cc2)c2c(O)c3ccccc3oc2=O)c(=O)n(-c2ccccc2)n1C (stereo not drawn)	-1	-1	-1	-1	0	1
COc1ccc2c(C)c(CCC(=O)N3C[C@H]4C[C@@H](C3)c3cccc(=O)n3C4)c(=O)oc2c1	4	-2	-1	5.7*	1	-1
Cc1ccc(-c2nn(Cc3ccccc3)cc2C(=O)O)cc1	1	3	0	5.3*	0	2
Cc1c(C=O)c2ccccc2n1Cc1cccc(F)c1	-3	4	-1	0	0	-1
C=C(C)CSc1nnc([C@@H](N)Cc2ccccc2)o1	2	0	-1	-1	0	-2
Cc1cccc(C)c1-n1nnnc1C(C1CC1)N1CCC2(CC1)C(=O)NCN2c1ccccc1 (stereo not drawn)	0	-1	-1	·	-2	-2
CCCC(C)(COC(N)=O)COC(=O)NC(C)C (stereo not drawn)	-1	1	-1	-1	0	-1
COc1ccc(N=Nc2c(O)[nH]c(=S)[nH]c2=O)cc1	8	2	-1	3	3.9*	5
N#CC1c2ccccc2-n2nncc2CN1C(=O)CCc1ccccc1 (stereo not drawn)	1	0	-1	0	0	3
CCCCCn1c(=O)c(C(=O)Nc2ccccc2)c(O)c2ccccc21	0	7.8*	0	0	0	2
Cc1ccc(S(=O)(=O)N2Cc3cnnn3-c3ccccc3C2C#N)cc1 (stereo not drawn)	2	2	0	0	0	-4
O=C(Cn1nc(-c2ccc(Cl)cc2)ccc1=O)N1CCC2(CC1)OCCO2	-3	-1	0	4.4*	0	0
NCCNc1ccc([N+](=O)[O-])c2cccnc12	6	2	-2	6.0*	1	7
CCCCOC(=O)C1=C(N)OC2=C(C(=O)CCC2)[C@]12C(=O)Nc1ccccc12	4	2	0	0	0	-4
Fc1c(F)c(F)c(N2CCNCC2)c(F)c1F	1	1	0	0	0	0
Cc1ccc(C2NC(=S)NC(c3ccc(C)cc3)C23C(=O)NC(=O)NC3=O)cc1 (stereo not drawn)	1	2	-1	4.3*	0	-2
CC(Cc1ccccc1)NC(=O)C(c1ccc(N)cc1)c1ccc(N)cc1 (stereo not drawn)	-1	-2	-1	0	0	1
NC(=S)N/N=C/c1coc2ccccc2c1=O	3	0	1.2*	-1	0	1
Cc1ccc(C(=O)N2CC2C)cc1 (stereo not drawn)	1	0	-1	-1	1	-2
OC1(c2ccccc2)CCNC2CCCCC21 (stereo not drawn)	0	-1	-1	0	0	-2
CCOc1ccc(NC(=O)N2C[C@H]3C[C@@H](C2)c2cccc(=O)n2C3)cc1	-1	0	-1	2	0	0
CCn1c(O)c(/C=N/NC(=O)c2ccncc2)c(=O)[nH]c1=S	0	0	-1	2	-1	0
O=C(c1cc(Br)ccc1Cl)N1CCC2(CC1)OCCO2	0	0	-1	2	0	1
CC(C)(C)n1nnnc1C1CN=C(c2ccccc2)c2ccccc2N1 (stereo not drawn)	11*	1	-1	·	1	0
SMILES	hgDAF12 agonist	hcDAF12 agonist	ssDAF-12 act	DAX1 inh-1	DAX1 inh-2	SMARCA2 act
CN1CCN(C(=O)COc2ccc(-c3nc4ccccc4s3)cc2)CC1	11*	5	0	-4	3.9*	4
CCOP(=O)(OCC)C1(C(=O)O)CCCC1	0	-1	-1	5.1*	-1	-4
CN1CC(C(=O)c2ccc(Cl)cc2)C(c2ccc(N(C)C)cc2)C1 (stereo not drawn)	0	1	0	4.2*	1	0
COc1ccc(CN2CCN(c3ccccc3F)CC2)cc1O	0	-1	-1	4.5*	0	1
c1ccc(CN2CCc3nc4ccccc4cc3C2)cc1	12*	1	-1	2	0	3
CC(C)C[C@@H]1COc2cccc(N3CCN(C)CC3)c2S(=O)(=O)N1	2	0	-1	·	-2	-4
Cc1ccccc1-n1c(C)nc2ccsc2c1=O	0	-1	-1	2	0	-2
OC12CCCCC1C(c1ccccc1)NCC2 (stereo not drawn)	4	-1	-1	4.3*	0	6
c1ccc(CCN2CCC3CCNC3C2)cc1 (stereo not drawn)	-1	2	0	·	-1	1
C=CCOC(=O)c1ccccc1N	-4	-3	-1	1	1	-3
CCCC(C)C1C(C#N)=C(N)Oc2c1c(=O)oc1ccccc21 (stereo not drawn)	-1	-1	-1	1	0	-1
Cc1cc(C)c(-n2c(O)c(/C=N/NC(=O)c3ccncc3)c(=O)[nH]c2=O)c(C)c1	-1	-1	-1	·	1	-2
Cc1ccccc1-n1c(O)c(/C=N/NC(=O)c2ccncc2)c(=O)[nH]c1=O	-1	0	-1	4.4*	0	4
Cc1ccc(-n2c(O)c(C=NCc3ccccn3)c(=O)[nH]c2=S)cc1	3	0	-1	5.1*	0	-5
CC[N+](C)(CC)CCCCOc1ccc2c(c1)C(=O)c1cc(OCCCC[N+](C)(CC)CC)ccc1-2	3	-1	-2	5.5*	0	-1
CCC(Oc1cc(Cl)ccc1Cl)C(=O)N1CCC2(CC1)OCCO2 (stereo not drawn)	0	-1	-1	1	1	4
Cc1ccc(OP2(=O)Nc3cc(C)c(C)cc3S2)cc1 (stereo not drawn)	4	5.7*	1	2	1	3
C#CC[N+]1(C)[C@@H]2CC(OC(=O)C(CO)c3ccccc3)C[C@H]1C(O)C2 (stereo partly drawn)	3	1	-2	0	0	-1
CCOC(=O)c1cc2c(cn1)[C@H](CCO)NC2	1	0	-1	-1	1	-2
CC(=O)Nc1ccc(C2CN(C)CC2C(=O)c2ccc(Cl)cc2)cc1 (stereo not drawn)	1	0	-1	0	4.2*	0

Source: PubChem
